# In PubChem BioAssay (NCATS):
# Records with an inconclusive call do not appear. A call without a number means that no potency is given here. Active and inactive are the calls of the source. Calls come from the whole dose curve; as a rule, active = well fitted inhibition curve with a large enough effect; inconclusive = small, poorly fitted or top-dose-only effect; inactive = flat fitted curve, though single readings scatter. Where a SMILES comes first, the peptide text is derived from it. [ ]: non-standard residue; d: D form. pGlu = O=C1CC[C@@H](C(=O)O)N1; Thz = O=C(O)[C@@H]1CSCN1
# What was measured:
# Assay in all cases: qHTS profiling for inhibitors of Plasmodium falciparum proliferation (AID 504749); note: nearly all actives have a fitted effect of over 60% in size
# Conditions in all cases: P. falciparum in erythrocytes, SYBR Green DNA, 72 h; series mostly up to 28.7 µM
# [1] = test system: CP215
# Outline: (§1)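 Infected RBCs, 0.3% parasitemia/2.5% Hct final; cpd 72 h, 37 C, 5% CO2; lysis buffer with saponin/triton/SYBR Green I, o/n RT dark; FI 485/535; norm. to artemisinin (0.29 uM) and DMSO.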
# [2] = test system: CP217
# Outline: as §1
# [3] = test system: CP237
# Outline: as §1
# [4] = test system: CP238
# Outline: as §1
# [5] = test system: CP247
# Outline: as §1
# [6] = test system: CP250
# Outline: as §1
# [7] = test system: CP252
# Outline: as §1
# [8] = test system: CP256
# Outline: as §1
# [9] = test system: CP260
# Outline: as §1
# [10] = test system: CP262
# Outline: as §1
# [11] = test system: CP265
# Outline: as §1
# [12] = test system: CP266
# Outline: as §1
# [13] = test system: CP268
# Outline: as §1
# [14] = test system: CP269
# Outline: as §1
# [15] = test system: CP286
# Outline: as §1
# [16] = test system: CP291
# Outline: as §1
# [17] = test system: CP297
# Outline: as §1
# [18] = test system: CP305
# Outline: as §1
# [19] = test system: CP315
# Outline: as §1
# [20] = test system: CP325
# Outline: as §1
# Potency is the fitted concentration of half-maximal effect.
Compound,Potency [1],Potency [2],Potency [3],Potency [4],Potency [5],Potency [6],Potency [7],Potency [8],Potency [9],Potency [10],Potency [11],Potency [12],Potency [13],Potency [14],Potency [15],Potency [16],Potency [17],Potency [18],Potency [19],Potency [20]
O=C(O)[C@H](O)[C@@H](O)[C@H](O)[C@H](O)CO,inactive,inactive,inactive,inactive,inactive,inactive,inactive,inactive,inactive,inactive,inactive,inactive,inactive,inactive,inactive,inactive,inactive,inactive,inactive,inactive
CCCCCCCCCCCCCCCCCC(=O)O,inactive,inactive,inactive,inactive,inactive,inactive,inactive,inactive,inactive,inactive,inactive,inactive,inactive,inactive,inactive,inactive,inactive,inactive,inactive,inactive
O=C(O)Cc1ccc(-c2ccccc2)cc1,inactive,inactive,inactive,inactive,inactive,inactive,inactive,inactive,inactive,inactive,inactive,inactive,inactive,inactive,inactive,inactive,inactive,inactive,inactive,inactive
Nc1cc(-c2ccncc2)c[nH]c1=O,inactive,inactive,inactive,inactive,inactive,inactive,inactive,inactive,inactive,inactive,inactive,inactive,inactive,inactive,inactive,inactive,inactive,inactive,inactive,inactive
C=C(Nc1ccc(OCC)cc1)Nc1ccc(OCC)cc1,inactive,inactive,inactive,inactive,inactive,inactive,inactive,inactive,inactive,inactive,inactive,inactive,inactive,inactive,inactive,inactive,inactive,inactive,inactive,inactive
CCCOC(=O)c1ccc(O)cc1,inactive,inactive,inactive,inactive,inactive,inactive,inactive,inactive,inactive,inactive,inactive,inactive,inactive,inactive,inactive,inactive,inactive,inactive,inactive,inactive
COc1ccc(-c2cc(=S)ss2)cc1,inactive,inactive,inactive,inactive,inactive,inactive,inactive,inactive,inactive,inactive,inactive,inactive,inactive,inactive,inactive,inactive,inactive,inactive,inactive,inactive
CC(C(=O)O)c1ccc2c(c1)[nH]c1ccc(Cl)cc12 (stereo not given),inactive,inactive,inactive,inactive,inactive,inactive,inactive,inactive,inactive,inactive,inactive,inactive,inactive,inactive,inactive,inactive,inactive,inactive,inactive,inactive
CCCCCCOc1ccccc1C(N)=O,inactive,inactive,inactive,inactive,inactive,inactive,inactive,inactive,inactive,inactive,inactive,inactive,inactive,inactive,inactive,inactive,inactive,inactive,inactive,inactive
C=CCCCCCCCCC(=O)O,inactive,inactive,inactive,inactive,inactive,inactive,inactive,inactive,inactive,inactive,inactive,inactive,inactive,inactive,inactive,inactive,inactive,inactive,inactive,inactive
CCCCCCCCCCCCCCCC(=O)OC(C)C,inactive,inactive,inactive,inactive,inactive,inactive,inactive,inactive,inactive,inactive,inactive,inactive,inactive,inactive,inactive,inactive,inactive,inactive,inactive,inactive
Cc1[nH]cnc1CN1CCc2c(c3ccccc3n2C)C1=O,inactive,inactive,inactive,inactive,inactive,inactive,inactive,inactive,inactive,inactive,inactive,inactive,inactive,inactive,inactive,inactive,inactive,inactive,inactive,inactive
C=CC(N)CCC(=O)O (stereo not given),inactive,inactive,inactive,inactive,inactive,inactive,inactive,inactive,inactive,inactive,inactive,inactive,inactive,inactive,inactive,inactive,inactive,inactive,inactive,inactive
O=C(/C=C/c1ccccc1)NCCO,inactive,inactive,inactive,inactive,inactive,inactive,inactive,inactive,inactive,inactive,inactive,inactive,inactive,inactive,inactive,inactive,inactive,inactive,inactive,inactive
[O-][n+]1ccccc1SSc1cccc[n+]1[O-],1350 nM (active),1260 nM (active),891 nM (active),1120 nM (active),891 nM (active),708 nM (active),1000 nM (active),2000 nM (active),708 nM (active),1070 nM (active),1260 nM (active),1510 nM (active),849 nM (active),1070 nM (active),891 nM (active),1200 nM (active),1350 nM (active),953 nM (active),1690 nM (active),953 nM (active)
COc1cc(/C=C/C(=O)N2CCN(CC(=O)N3CCCC3)CC2)cc(OC)c1OC,inactive,inactive,inactive,inactive,inactive,inactive,inactive,inactive,inactive,inactive,inactive,inactive,inactive,inactive,inactive,inactive,inactive,inactive,inactive,inactive
C#C[C@]1(O)CC[C@H]2[C@@H]3CCc4cc(O)ccc4[C@H]3CC[C@@]21C,inactive,inactive,inactive,inactive,inactive,inactive,inactive,inactive,inactive,inactive,inactive,inactive,inactive,inactive,inactive,inactive,inactive,inactive,inactive,inactive
CC1(C)S[C@@H]2[C@H](NC(=O)[C@H](NC(=O)N3CCN(S(C)(=O)=O)C3=O)c3ccccc3)C(=O)N2[C@H]1C(=O)O,inactive,inactive,inactive,inactive,inactive,inactive,inactive,inactive,inactive,inactive,inactive,inactive,inactive,inactive,inactive,inactive,inactive,inactive,inactive,inactive
C=CCN1C(=O)C(CC(C)C)NC1=S (stereo not given),inactive,inactive,inactive,inactive,inactive,inactive,inactive,inactive,inactive,inactive,inactive,inactive,inactive,inactive,inactive,inactive,inactive,inactive,inactive,inactive
CCCCC[C@H](O)/C=C/[C@@H]1[C@@H](C/C=C\CCCC(=O)O)[C@@H](O)C[C@H]1O,inactive,inactive,inactive,inactive,inactive,inactive,inactive,inactive,inactive,inactive,inactive,inactive,inactive,inactive,inactive,inactive,inactive,inactive,inactive,inactive
O=C(O)c1ccccc1Nc1cccc(C(F)(F)F)c1,inactive,inactive,inactive,inactive,inactive,inactive,inactive,inactive,inactive,inactive,inactive,inactive,inactive,inactive,inactive,inactive,inactive,inactive,inactive,inactive
O=C(O)COc1ccc(C(=O)c2cccs2)c(Cl)c1Cl,inactive,inactive,inactive,inactive,inactive,inactive,inactive,inactive,inactive,inactive,inactive,inactive,inactive,inactive,inactive,inactive,inactive,inactive,inactive,inactive
CCC1C(=O)OCC1Cc1cncn1C (stereo not given),inactive,inactive,inactive,inactive,inactive,inactive,inactive,inactive,inactive,inactive,inactive,inactive,inactive,inactive,inactive,inactive,inactive,inactive,inactive,inactive
COc1cc2c3cc1Oc1cc(ccc1O)C[C@@H]1c4c(cc(OC)c(O)c4Oc4ccc(cc4)C[C@@H]3N(C)CC2)CC[N+]1(C)C,inactive,inactive,inactive,inactive,inactive,inactive,inactive,inactive,inactive,inactive,inactive,inactive,inactive,inactive,inactive,inactive,inactive,inactive,inactive,inactive
O=C1CC[C@@H](C(=O)N2CSC[C@H]2C(=O)O)N1 ([pGlu]-[Thz]-OH),inactive,inactive,inactive,inactive,inactive,inactive,inactive,inactive,inactive,inactive,inactive,inactive,inactive,inactive,inactive,inactive,inactive,inactive,inactive,inactive
Nc1ccc(C(=O)O)c(O)c1,inactive,inactive,inactive,inactive,inactive,inactive,inactive,inactive,inactive,inactive,inactive,inactive,inactive,inactive,inactive,inactive,inactive,inactive,inactive,inactive
